Screening results as filed in PubChem.
Shown are actives, neighbours in structure and some others; about 19% of the full set was active somewhere.
HT1080NT lethal – kills 2HG-producing HT-1080-NT fibrosarcoma cells; AID 686970; Potency, µM (top dose mostly 46.1 µM), inactives show top-dose activity, negative = less viability, most hits filed as cytotoxic; HT-1080-NT fibrosarcoma viability, CellTiter-Glo ATP luminescence, 48 h; 360,000 tested, 1.6% active;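 further: NT is the 2HG producing partner of a matched IDH1 knockdown line; potency means the concentration at half of the fitted maximal effect; 0% = DMSO-treated cells and -100% = media-only wells without cells; nearly all actives have a fitted effect of over 55% in size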
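750 cells/well, RPMI + 5% FBS; 2 h settle, compound pin-transfer, 48 h at 37 degrees C. CellTiter-Glo 10 min RT, luminescence. Normalized to DMSO and media-only wells.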
HT1080 IDH1KD tx – toxicity to HT-1080 IDH1 knockdown cells (counter line); HT-1080 IDH1 knockdown viability, ATP luminescence, 48 h; Potency, µM (highest dose often 46.1 µM), inactives show top-dose activity, negative = toxicity, most hits filed as cytotoxic; 360,000 tested, 2% active; AID 686971;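 further: potency means the concentration at half of the fitted maximal effect; 0% = DMSO wells and -100% = cell-free medium wells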
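HT-1080-IDH1KD cells (IDH1 knocked down), 750/well in RPMI with 5% FBS, treated with compound 48 h at 37 degrees C. Viability by CellTiter-Glo luminescence, normalised to DMSO and no-cell wells; concentration-response curves classed.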
IL-1B inflam inh – inhibitors of inflammasome signaling (IL-1 beta secretion) | THP-1 LPS/ATP IL-1B secretion, AlphaLISA, 16 h; stronger effect = lower value | activity change, % at 57.5 µM | 360,000 tested, 4.7% active; in the data active means activity change below about -50%; inconclusive means mostly about -30% to -49%
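THP-1 cells pretreated 1 hr with compounds (up to 57.5 uM final), then stimulated with LPS (250 ng/mL final) plus ATP (1.25 mM final); secreted IL-1B measured by AlphaLISA after 16 hr, decreased signal indicating inhibition.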
DT40 TDP1 CPT – DT40-hTDP1 cell growth loss with CPT; chicken DT40 Tdp1-/-;hTDP1 cells + 20 nM CPT, ATP luminescence, 48 h; Potency, µM (doses to about 46.2 µM), for inactives: at the highest dose activity change, negative = growth inhibition, hits mostly inhibitors; 420,000 tested, 12% active; AID 686979; further: potency means the concentration at half of the fitted maximal effect; nearly all actives have a fitted effect of over 55% in size
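Chicken DT40 Tdp1-/- cells complemented with human TDP1, 400 cells/well, exposed to compounds plus 20 nM camptothecin for at least 48 h at 37 C; viability read as ATP content by CellTiter-Glo luminescence.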
TDP1 cell noCPT – qHTS for Inhibitors of human tyrosyl-DNA phosphodiesterase 1 (TDP1): qHTS in cells in absence of CPT; AID 686978, 2013; 420,000 tested, 15% active; DT40 Tdp1-/- hTDP1 cells, no CPT, ATP luminescence, 48 h; Potency, µM (titrated, usually from 46.2 µM), for the others: at the highest dose activity change, negative = growth inhibition, usual class: inhibitors; further: potency means the concentration at half of the fitted maximal effect; nearly all actives have a fitted effect of over 55% in size
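Readout: luminescence from CellTiter-Glo after 30 min in the dark at RT. Cells: DT40 Tdp1-/- with stable hTDP1, 400/well. Exposure: compounds alone, ≥48 hr, 37 °C.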
* hit, by the source's call; ? = inconclusive; . = not tested or not shown; [ ] = another dose, or the depositor's remark. Unless noted, the call rests on the fitted dose curve; in most records, active means well fitted curve in the direction sought with a large enough effect; inconclusive means small, poorly fitted or top-dose-only effect, or another doubt; inactive means no such curve, though single readings can be large; an effect the other way counts as inactive or inconclusive. Unless noted, on the % scale 0 is the no-effect control and ±100 the full control effect.

SMILES | HT1080NT lethal | HT1080 IDH1KD tx | IL-1B inflam inh | DT40 TDP1 CPT | TDP1 cell noCPT
Cc1ccc(OCCNC(=O)CNC(=O)c2ccc(Cl)c([N+](=O)[O-])c2)cc1 | -2.3% | -0.9% | 20.0 | ? | ?
CC(=O)C1=C(C)NC(SCc2cccc([N+](=O)[O-])c2)=C(C#N)C1c1ccco1 (centres undefined) | 0.4% | -9.0% | -65.8* | ? | ?
Cc1ccc2nc(/C(C#N)=C\c3cc(O)ccc3[N+](=O)[O-])[nH]c2c1 | -4.9% | -24.1% | 3.0 | -7.5% | -22.5%
CCS(=O)(=O)N1CCC(NC(=O)C(Cc2cc(OC)ccc2OC)NC(C)=O)CC1 (centres undefined) | 19.8% | -3.8% | 23.7 | 22.7% | -3.8%
CC(NC(=O)C1CCN(C(=O)[C@@H]2Cc3ccccc3CN2)CC1)c1ccccc1 (some centres undefined) | 2.4% | -4.2% | -18.6 | -0.2% | 14.3%
CCCCCCc1cc2cc(-c3nnc(-c4ccc(C)cc4)o3)c(=O)oc2cc1O | . | . | . | -17.3% | ?
OCc1cc([C@@H](O)CNCCCCCCOCCCCc2ccccc2)ccc1O | . | . | . | 9.44µM* | 10.6µM*
CCOc1ccc(/C=C2\SC(=S)N(CCCC(=O)NCCCN3CCOCC3)C2=O)cc1 | ? | 16.4µM* | -89.4* | 18.4µM* | ?
Cc1ccc(S(=O)(=O)N2CCCN(C(=O)c3cc4ccccc4[nH]3)CC2)cc1 | -7.3% | -16.6% | -61.4* | 2.1% | ?
COc1ccccc1CNC(=O)CCC(=O)N1CC(C)Sc2ccccc21 (centres undefined) | 0.7% | -9.6% | -27.6 | 18.4µM* | ?
O=C(c1ccco1)N1CCCN(Cc2nc(Cc3ccccc3)no2)CC1 | -2.5% | 14.6% | 48.1 | 8.2% | -24.8%
COC(=O)C1=C(N)Oc2cc(C)n(C)c(=O)c2C1c1ccc(Cl)cc1 (centres undefined) | 0.0% | 0.8% | 9.8 | ? | 14.6µM*
CC(C)(C)OC(=O)[C@H](CCCCN)NC(=O)c1nc[nH]c1C(=O)NCCCCCN | 9.7% | 12.1% | 15.9 | -2.2% | -9.9%
COc1ccc(NC(=O)CSc2nc3ccccc3c(=O)n2CCCO)cn1 | -5.4% | -16.2% | ? | -10.2% | -9.1%
O=C(NCc1ccco1)c1ccc2c(c1)N(Cc1ccc(Cl)cc1)CCS2 | -12.7% | -12.3% | -60.2* | ? | ?
Cc1ccc(-c2ccc(/C=N/NC(N)=S)o2)cc1 | -16.4% | -21.6% | 45.2 | 2.91µM* | 4.11µM*
CCOC(=O)N1CCN(C(=O)c2ccc3c(c2)N(Cc2ccc(F)cc2)CCS3)CC1 | -7.6% | -9.4% | 21.3 | 8.2µM* | 9.2µM*
COc1ccc(C(=O)O)cc1Nc1nc2ccc(C)cc2n2cnnc12 | . | . | . | -24.5% | ?
COc1ccc(NC(=O)C(c2ccccc2)n2c(=O)c(-c3cc4ccccc4[nH]3)nc3ccccc32)cc1 (centres undefined) | ? | ? | -11.7 | 16.4µM* | 16.4µM*
Cc1nc2ccccn2c1-c1csc(Nc2cccc(C(=O)O)c2)n1 | -16.9% | -12.3% | 29.8 | 2.3% | -7.6%
CCOc1ccc(CNCc2c(C(=O)O)c(C)n(Cc3ccc(F)cc3Cl)c2C)cc1 | . | . | . | ? | 13µM*
COc1ccc(-c2nc(-c3ccccc3)c(-c3ccc(F)cc3)[nH]2)c(OC)c1C | . | . | . | 20.6µM* | ?
CNC(=S)NNC(=O)c1ccccc1F | 19.0% | 22.0% | 0.0 | -4.5% | -2.3%
COC(=O)c1c(C)nc2nonc2c1N | 18.9% | 14.8% | 17.1 | 4.8% | 2.3%
C=CC1=C(C(=O)O)N2C(=O)[C@@H](NC(=O)/C(=N/OCC(=O)O)c3csc(N)n3)[C@H]2SC1 (stereo in doubt) | . | . | . | -9.8%[21.1 µM] | -0.8%[21.1 µM]
SMILES | HT1080NT lethal | HT1080 IDH1KD tx | IL-1B inflam inh | DT40 TDP1 CPT | TDP1 cell noCPT
S=C(NCc1ccco1)N1CCN(Cc2ccc(Cl)cc2Cl)CC1 | -10.8% | -5.7% | ? | ? | 23.1µM*
Cc1nc2cnc(Nc3ccccc3)nc2n(C2CC2)c1=O | . | . | . | 2.2% | -19.7%
Cn1nnnc1SCCNCc1ccccc1OCc1ccccc1F | . | . | . | 18.4µM* | ?
COc1cccc(/C=C2\CCC(C3CCCC3)C2=O)c1 (centres undefined) | 4.1% | 6.0% | 35.1 | 8.0% | 11.6%
CC(=O)Nc1ccc(NC(=O)COc2ccc(S(=O)(=O)N3CCCC3)cc2)cc1 | 8.8% | -2.7% | 7.7 | -3.4% | -13.2%
CCOC(=O)c1cnc(SCc2ccc(C)cc2)nc1N | 14.6% | 2.8% | -11.9 | -13.9% | -9.5%
